Results filed as inconclusive are left out. A call without a number means that no potency is given here. The source made the active and inactive calls. The call rests on the fitted dose curve; in most records, active means well fitted cell-killing curve with a large enough effect; inconclusive means small, poorly fitted or top-dose-only effect, or effect the other way; inactive means no such curve, though single readings can be large or run the other way.
Experiment: Quantitative highthroughput screen to assess conditional lethalithy of SEM cells grown in Human Plasma-Like Medium with dialyzed fetal bovine serum (HPLM+ds) (AID 1963882)
Conditions: SEM B-ALL cells in HPLM+ds, CellTiter-Glo viability, 48 h; series mostly up to 45.8 µM
Outline: (§1)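 Each medium arm—HPLM with 10% dialyzed FBS, or RPMI1640 with 5 mM glucose and 10% untreated or dialyzed FBS—was screened against an 11-point, 3-fold compound titration for 48 h at 37 °C, with CellTiter-Glo luminescence as endpoint.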
With `O=c1oc2c(O)c(O)cc3c(=O)oc4c(O)c(O)cc1c4c23` the Potency was “inactive”. In the case of `Cc1nnc(NS(=O)(=O)c2ccc(N)cc2)s1`, the Potency is reported as “inactive”. With `NC1=N[C@H]2[C@H](CS[C@H]2CCCCC(=O)O)N1` the Potency was “inactive”. In the case of `Nc1ccn([C@@H]2CS[C@H](CO)O2)c(=O)n1`, the Potency is reported as “inactive”. With `N#Cc1ccc(C(c2ccc(C#N)cc2)n2cncn2)cc1` the Potency was “inactive”. In the case of `CC(C)Cn1cnc2c(N)nc3ccccc3c21`, the Potency is reported as “inactive”. In the case of `c1ccc([C@H]2CN3CCSC3=N2)cc1`, the Potency is reported as “inactive”. With `C=CCn1c(=O)c2cnc(Nc3ccc(N4CCN(C)CC4)cc3)nc2n1-c1cccc(C(C)(C)O)n1` the Potency was 0.235 µM (active). With `CC(=O)OCC(CCn1cnc2cnc(N)nc21)COC(C)=O` the Potency was “inactive”. With `OC[C@H]1O[C@@H](OCCc2ccc(O)cc2)[C@H](O)[C@@H](O)[C@H]1O` the Potency was “inactive”. For `CC(=O)c1cnc2ccc(-c3cc(Cl)c(O)c(Cl)c3)nc2c1NC1CCC(CN(C)C)CC1` (centres undefined), the Potency was 0.0741 µM (active). With `C[C@@H](c1ncncc1F)[C@](O)(Cn1cncn1)c1ccc(F)cc1F` the Potency was “inactive”. With `Oc1c(Cl)cc(Cl)c2cccnc12` the Potency was 16.6 µM (active). For `CC[N+](CC)(CC)CCOc1cccc(OCC[N+](CC)(CC)CC)c1OCC[N+](CC)(CC)CC`, the Potency was “inactive”. With `C#CCN[C@@H]1CCc2ccccc21` the Potency was “inactive”. In the case of `Fc1cc(-c2cccc3ncc(-c4cnn(C5CCNCC5)c4)nc23)cc(F)c1CN1CCOCC1`, the Potency is reported as 4.69 µM (active). In the case of `Cc1nc2n(c(=O)c1CCN1CCC(c3noc4cc(F)ccc34)CC1)CCCC2`, the Potency is reported as “inactive”. With `CNC1CCCN(c2c(F)cc3c(=O)c(C(=O)O)cn(C4CC4)c3c2OC)C1` (centres undefined) the Potency was “inactive”. In the case of `Nc1cc(C(Cl)=C(Cl)Cl)c(S(N)(=O)=O)cc1S(N)(=O)=O`, the Potency is reported as 7.43 µM (active). For `CCOC(=O)C1=C(N)Oc2ccc(Br)cc2C1C(C#N)C(=O)OCC` (centres undefined), the Potency was “inactive”. In the case of `Cc1cnc(Nc2ccc(N3CCN(C)CC3)cc2)nc1Nc1cccc(S(=O)(=O)NC(C)(C)C)c1`, the Potency is reported as 1.05 µM (active). With `CCCn1c(=O)c2[nH]c(-c3cnn(Cc4cccc(C(F)(F)F)c4)c3)nc2n(CC)c1=O` the Potency was “inactive”.

Experiment: Quantitative highthroughput screen to assess conditional lethalithy of SEM cells grown in RPMI1640 with unreated serum (RPMI+s) (AID 1963883)
Conditions: SEM B-ALL cells, CellTiter-Glo viability, 48 h; series mostly up to 45.8 µM
Outline: as §1
In the case of `O=c1oc2c(O)c(O)cc3c(=O)oc4c(O)c(O)cc1c4c23`, the Potency is reported as “inactive”. For `Cc1nnc(NS(=O)(=O)c2ccc(N)cc2)s1`, the Potency was 9.35 µM (active). For `NC1=N[C@H]2[C@H](CS[C@H]2CCCCC(=O)O)N1`, the Potency was “inactive”. With `Nc1ccn([C@@H]2CS[C@H](CO)O2)c(=O)n1` the Potency was “inactive”. With `CC(C)Cn1cnc2c(N)nc3ccccc3c21` the Potency was “inactive”. In the case of `C=CCn1c(=O)c2cnc(Nc3ccc(N4CCN(C)CC4)cc3)nc2n1-c1cccc(C(C)(C)O)n1`, the Potency is reported as 0.418 µM (active). For `CC(=O)OCC(CCn1cnc2cnc(N)nc21)COC(C)=O`, the Potency was “inactive”. For `CC(=O)c1cnc2ccc(-c3cc(Cl)c(O)c(Cl)c3)nc2c1NC1CCC(CN(C)C)CC1` (centres undefined), the Potency was 0.0741 µM (active). With `CCc1c(O)cc(O)c(C(=O)c2ccc(OCCN3CCOCC3)c(OC)c2)c1CC(=O)N(CCOC)CCOC` the Potency was 2.96 µM (active). In the case of `Cc1ccc(C(=O)Nc2ccc(S(=O)(=O)O)c3cc(S(=O)(=O)O)cc(S(=O)(=O)O)c23)cc1NC(=O)c1cccc(NC(=O)Nc2cccc(C(=O)Nc3cc(C(=O)Nc4ccc(S(=O)(=O)O)c5cc(S(=O)(=O)O)cc(S(=O)(=O)O)c45)ccc3C)c2)c1`, the Potency is reported as 4.69 µM (active). For `Oc1c(Cl)cc(Cl)c2cccnc12`, the Potency was 18.7 µM (active). In the case of `CC[N+](CC)(CC)CCOc1cccc(OCC[N+](CC)(CC)CC)c1OCC[N+](CC)(CC)CC`, the Potency is reported as “inactive”. With `Fc1cc(-c2cccc3ncc(-c4cnn(C5CCNCC5)c4)nc23)cc(F)c1CN1CCOCC1` the Potency was 2.64 µM (active). In the case of `CC(C)CC(=O)Nc1n[nH]c2c1CN(C(=O)C1CCN(C)CC1)C2(C)C`, the Potency is reported as 1.05 µM (active). For `Cc1nc2n(c(=O)c1CCN1CCC(c3noc4cc(F)ccc34)CC1)CCCC2`, the Potency was “inactive”. For `CNC1CCCN(c2c(F)cc3c(=O)c(C(=O)O)cn(C4CC4)c3c2OC)C1` (centres undefined), the Potency was “inactive”. With `Clc1ccc(C2(c3ccc(-c4cn[nH]c4)cc3)CCNCC2)cc1` the Potency was 9.35 µM (active). With `Cc1cnc(CNC(=O)c2c(=O)c3ccc(N4CCCN(C)CC4)nc3n3c2sc2ccccc23)cn1` the Potency was 2.88 µM (active). With `Nc1cc(C(Cl)=C(Cl)Cl)c(S(N)(=O)=O)cc1S(N)(=O)=O` the Potency was 2.96 µM (active). For `Cc1cnc(Nc2ccc(N3CCN(C)CC3)cc2)nc1Nc1cccc(S(=O)(=O)NC(C)(C)C)c1`, the Potency was 0.935 µM (active). With `CCCn1c(=O)c2[nH]c(-c3cnn(Cc4cccc(C(F)(F)F)c4)c3)nc2n(CC)c1=O` the Potency was “inactive”.

Experiment: Quantitative highthroughput screen to assess conditional lethalithy of SEM cells grown in RPMI1640 with dialyzed fetal bovine serum (RPMI+ds) (AID 1963884)
Conditions: SEM B-ALL cells, RPMI+dialyzed FBS, CellTiter-Glo viability, 48 h; series mostly up to 45.8 µM
Outline: as §1
In the case of `O=c1oc2c(O)c(O)cc3c(=O)oc4c(O)c(O)cc1c4c23`, the Potency is reported as “inactive”. In the case of `Cc1nnc(NS(=O)(=O)c2ccc(N)cc2)s1`, the Potency is reported as “inactive”. With `NC1=N[C@H]2[C@H](CS[C@H]2CCCCC(=O)O)N1` the Potency was “inactive”. In the case of `Nc1ccn([C@@H]2CS[C@H](CO)O2)c(=O)n1`, the Potency is reported as “inactive”. With `N#Cc1ccc(C(c2ccc(C#N)cc2)n2cncn2)cc1` the Potency was “inactive”. With `CC(C)Cn1cnc2c(N)nc3ccccc3c21` the Potency was “inactive”. With `c1ccc([C@H]2CN3CCSC3=N2)cc1` the Potency was “inactive”. With `C=CCn1c(=O)c2cnc(Nc3ccc(N4CCN(C)CC4)cc3)nc2n1-c1cccc(C(C)(C)O)n1` the Potency was 0.148 µM (active). For `CC(=O)OCC(CCn1cnc2cnc(N)nc21)COC(C)=O`, the Potency was “inactive”. In the case of `OC[C@H]1O[C@@H](OCCc2ccc(O)cc2)[C@H](O)[C@@H](O)[C@H]1O`, the Potency is reported as “inactive”. With `CC(=O)c1cnc2ccc(-c3cc(Cl)c(O)c(Cl)c3)nc2c1NC1CCC(CN(C)C)CC1` (centres undefined) the Potency was 0.0588 µM (active). For `CCc1c(O)cc(O)c(C(=O)c2ccc(OCCN3CCOCC3)c(OC)c2)c1CC(=O)N(CCOC)CCOC`, the Potency was 2.64 µM (active). For `Oc1c(Cl)cc(Cl)c2cccnc12`, the Potency was 18.7 µM (active). With `CC[N+](CC)(CC)CCOc1cccc(OCC[N+](CC)(CC)CC)c1OCC[N+](CC)(CC)CC` the Potency was “inactive”. In the case of `C#CCN[C@@H]1CCc2ccccc21`, the Potency is reported as “inactive”. For `CC(C)CC(=O)Nc1n[nH]c2c1CN(C(=O)C1CCN(C)CC1)C2(C)C`, the Potency was 4.69 µM (active). With `Cc1nc2n(c(=O)c1CCN1CCC(c3noc4cc(F)ccc34)CC1)CCCC2` the Potency was “inactive”. With `CNC1CCCN(c2c(F)cc3c(=O)c(C(=O)O)cn(C4CC4)c3c2OC)C1` (centres undefined) the Potency was “inactive”. With `Nc1cc(C(Cl)=C(Cl)Cl)c(S(N)(=O)=O)cc1S(N)(=O)=O` the Potency was 4.18 µM (active). In the case of `Cc1cnc(Nc2ccc(N3CCN(C)CC3)cc2)nc1Nc1cccc(S(=O)(=O)NC(C)(C)C)c1`, the Potency is reported as 1.32 µM (active). With `CCCn1c(=O)c2[nH]c(-c3cnn(Cc4cccc(C(F)(F)F)c4)c3)nc2n(CC)c1=O` the Potency was “inactive”.

— PubChem BioAssay (NCATS)
Further: nearly all actives have a fitted effect of over 35% in size.
Potency means the concentration at half of the fitted maximal effect.
